Screens: PubChem, National Center for Advancing Translational Sciences (NCATS)
The list is not random: actives were taken first. Their share in the collection is about 4.3%.
MCF10A rerep: inducers of DNA re-replication in MCF 10A breast cells | MCF 10A DNA re-replication, Hoechst nuclear intensity, 48 h | Potency, µM (titrated, usually from 46.1 µM), hits mostly activators | 2.9% of 350,000 active | AID 624296; note: nearly all actives have a fitted effect of over 50% in size
uPA surface inh: blocks generation of uPA at the cell surface; Potency, µM (highest dose often 38.3 µM), usual class: inhibitors; 0.31% of 330,000 active; cell surface uPA generation assay, qHTS; AID 540303; active = well fitted inhibition curve with a large enough effect; inconclusive = small, poorly fitted or top-dose-only effect; inactive = no such curve, though single readings can be large or run the other way; tested in mouse RAW 264.7 cells; note: nearly all actives have a fitted effect of over 55% in size
Giardia killer: kills Giardia lamblia | Giardia lamblia trophozoite viability | activity change, % at 7.66 µM, hits read low | 0.15% of 340,000 active | AID 540267; in the data active = activity change below about -80%; inconclusive = between about -30% and that limit;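 note: parasites exposed to compound for two days anaerobically before the ATP read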
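Media and compound were dispensed first, then trophozoites at 100 cells/well; plates sat 48 hrs at 37 deg C without oxygen before ATP luminescence reagent was added and read after 15-30 min at room temperature.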
SW480 rereplic: inducers of DNA re-replication in SW480 colon cancer cells; SW480 DNA re-replication, Hoechst DNA content imaging, 48 h; Potency, µM (highest dose often 46.1 µM), actives largely listed as activators; 1.8% of 340,000 active; note: nearly all actives have a fitted effect of over 55% in size
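SW480 cells exposed to compounds for 48 hr at 37 C, 5% CO2, then Hoechst-stained 40 min. Nuclear DNA content imaged by fluorescence scanning (405 nm excitation, 500-530 nm emission); re-replication scored as increased high-intensity nuclei.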
Of the large screens only hits and unclear results are named; the others gave an inactive call; ! = a repeat was not active. Unless noted, calls come from the whole dose curve; as a rule, active = well fitted activation curve with a large enough effect; inconclusive = small, poorly fitted or top-dose-only effect; inactive = no such curve, though single readings can be large or run the other way.

C[C@]12C=CC(=O)C=C1CCC1C2CC[C@@]2(C)C1CCC21OCCO1 (some centres undefined)	MCF10A rerep inconclusive
CN(C)c1cccc2c1C(=O)c1ccccc1C2=O	none
Cn1c(=O)c2c(ncn2C[C@@H](O)CO)n(C)c1=O	none (no result: uPA surface inh, Giardia killer)
Cc1cc(-c2nn(-c3ccccc3)cc2/C=C2\SC(N)=NC2=O)ccc1OC(C)C	MCF10A rerep 4.1µM, SW480 rereplic inconclusive
C[C@@H]1COC(=O)[C@H](Cc2ccc(F)cc2)CC/C=C/C[C@@H](CC(=O)N[C@@H](CO)Cc2ccccc2)C(=O)N1	SW480 rereplic inconclusive
COc1ccc(OC)c(/C=C2\S/C(=N/NC(=O)c3ccc4ccccc4c3)NC2=O)c1	MCF10A rerep 16µM
O=C(CCCN1C(=O)/C(=C\c2cccs2)SC1=S)Nc1ccc(C(=O)O)cc1	none
CCOc1ccc(NC(=O)CSc2nnc3c(n2)[nH]c2ccc(S(=O)(=O)N4CCCCC4)cc23)cc1	none (no result: MCF10A rerep, uPA surface inh, SW480 rereplic)
CCCCn1c(-c2cccnc2)nc2cc3[nH]c(=O)c(C(C)C)nc3cc21	none
Cc1noc(C)c1S(=O)(=O)Nc1ccc(C(C)C)cc1	MCF10A rerep 23.1µM, SW480 rereplic inconclusive
CCN(CC)CCCn1c2c(c(SCC(=O)Nc3nccs3)nc1=O)CCC2	SW480 rereplic inconclusive
CC(NC(=O)c1ccc(Cl)cc1)C(=O)NC1=NCCS1 (centres undefined)	none
Cn1ccc(C(=O)N/N=C/c2ccncc2)n1	none
Cc1ccc(-c2nc(N)sc2-c2ccc(C)cc2)cc1	MCF10A rerep 23µM
O=C(CNC(=O)c1ccccc1)N/N=C/c1ccc([N+](=O)[O-])o1	uPA surface inh inconclusive, Giardia killer inconclusive, SW480 rereplic inconclusive
O=c1oc2ccccc2c(Nc2ccccc2O)c1[N+](=O)[O-]	none
O=C(Nc1ccncc1)C1CCN(S(=O)(=O)c2ccc(Cl)c(C(F)(F)F)c2)CC1	MCF10A rerep inconclusive, uPA surface inh 11µM
Cc1ccc(-c2[nH]c(-c3ccc(C(=O)O)cc3)nc2-c2ccccc2)cc1	MCF10A rerep 9.2µM, SW480 rereplic inconclusive
CCN(CC)S(=O)(=O)c1ccc(C(=O)OC2CCCCC2CN(C)C)cc1 (centres undefined)	MCF10A rerep 0.1µM, SW480 rereplic inconclusive
C/C(=N/NC(=O)c1ccc(Br)o1)C(C)C	SW480 rereplic 0.52µM
Cc1ccccc1OCC(=O)NCC(=O)OCc1ccc2ccccc2c1	none (no result: MCF10A rerep, uPA surface inh, SW480 rereplic)
CC(=O)c1ccc(NS(=O)(=O)c2ccc(C)cc2)cc1	MCF10A rerep inconclusive
COc1ccc(Nc2nc(C)nc3c2nnn3Cc2ccccc2Cl)c(OC)c1	MCF10A rerep 3.26µM
Cc1ccc2ccc(C(Nc3ccccn3)c3ccccc3)c(O)c2n1 (centres undefined)	uPA surface inh inconclusive
Cc1cccc(NC2=C/C(=N/S(=O)(=O)c3cccs3)c3ccccc3C2=O)c1	MCF10A rerep 2.91µM, SW480 rereplic inconclusive
COCCCNC(=O)Cc1c(C)c2c(cc(C)c3c(C(C)(C)C)coc32)oc1=O	MCF10A rerep inconclusive, uPA surface inh 0.282µM, SW480 rereplic 2.31µM
CCCN1C(=O)c2ccc(C(=O)Nc3nccs3)cc2C1=O	none
Nc1ccc2c(c1)C(=O)N(c1cccc3ccccc13)C2=O	none
CCOC(=O)c1cccc(NC(=O)c2c(NCc3ccccc3)[nH]c(=O)[nH]c2=O)c1	MCF10A rerep 5.8µM, SW480 rereplic inconclusive
CC1=CC(C)[C@H](/C=N/n2c(=O)[nH]c3c([nH]c4ccc(C)cc43)c2=O)C(C)C1 (some centres undefined)	MCF10A rerep 9.2µM, SW480 rereplic inconclusive
Cc1ccn(CCC(=O)N2CCc3ccccc32)n1	none
Cc1ccc(NCCCn2cnc(C(=O)Nc3ccc(C)c(C)c3)n2)cc1C	none
CCOC(=O)C1(CC2CC2)CCN(Cc2cnc(-c3ccc(OC)cc3)nc2)CC1	MCF10A rerep 13µM
CCOC(=O)C(=Cc1ccc(-n2ccnc2)cc1)C(=O)OCC	MCF10A rerep 2.6µM, SW480 rereplic 6.5µM
O=C1OC(OC(=O)c2cccnc2Nc2cccc(C(F)(F)F)c2)c2ccccc21 (centres undefined)	none (no result: uPA surface inh, Giardia killer)
O=C1C=C(c2c(O)ccc3ccccc23)c2ccccc2C1=O	SW480 rereplic 18µM
CC1=NN(c2ccc(Br)cc2)C(=O)/C1=C/c1cccs1	MCF10A rerep 18.4µM, SW480 rereplic inconclusive
COc1ccc(C(=O)Nc2cc(OC)c(Cl)cc2OC)cc1	none
CCCS(=O)(=O)Nc1ccc(Nc2c3ccccc3nc3ccccc23)c(OC)c1	SW480 rereplic 7.31µM
CCOc1cc(/C=C2/C(=O)ON=C2C)ccc1OCc1ccccc1	MCF10A rerep inconclusive, SW480 rereplic inconclusive
COc1ccccc1NS(=O)(=O)c1ccc(Cl)c(NC(=S)NC(=O)C2CCCC2)c1	MCF10A rerep inconclusive
CC(=O)c1c(C)n([O-])c2cc(C)ccc2[n+]1=O	Giardia killer -104
CCN(CC)S(=O)(=O)c1cccc(NC(=O)Nc2cccc(C(F)(F)F)c2)c1	MCF10A rerep 23µM, SW480 rereplic inconclusive
O=C1CCc2cc(S(=O)(=O)Nc3ccccc3)cc3c2N1CC3	none
COc1ccc(-c2c(C3C4C=CCC(C)C4C(=O)N3Cc3ccccc3)ccc3ccccc23)cc1OC (centres undefined)	none (no result: MCF10A rerep, uPA surface inh, SW480 rereplic)
O=C(N/N=C/c1cc(Cl)c(O)c(Cl)c1)c1cc2c(ccc3ccccc32)o1	MCF10A rerep inconclusive, SW480 rereplic 14.6µM
COc1ccc2nc(NC(=O)Nc3ccccc3OC)sc2c1	MCF10A rerep inconclusive, SW480 rereplic 2.9µM
Cc1c(C)n2c(SCC(=O)Nc3cccc4ccccc34)nnc2[nH]c1=O	SW480 rereplic 23µM
COc1cccc(C(=O)NNC(=O)c2ccc3ccccc3c2O)c1	MCF10A rerep inconclusive, SW480 rereplic inconclusive
Cc1ccc(Cl)cc1N1CCN(C(=O)c2cc3c(=O)[nH]c4ccccc4c3n2C)CC1	MCF10A rerep 18µM!
Cc1ccc(Cl)cc1NC1=C/C(=N\S(=O)(=O)c2cccs2)c2ccccc2C1=O	MCF10A rerep 0.651µM, SW480 rereplic 2.91µM
C[C@H]1C(=O)N(S(=O)(=O)c2ccccc2[N+](=O)[O-])[C@H]1c1ccc(-c2ccccc2)cc1	none (no result: MCF10A rerep, uPA surface inh, SW480 rereplic)
CCOC(=O)C1=C(COC(=O)CNS(=O)(=O)c2c(F)cc(F)cc2Br)NC(=O)NC1C (centres undefined)	none
COC(=O)c1c(C)oc2ccc(N(C(=O)c3ccncc3)S(=O)(=O)c3ccc(C)cc3C)cc12	MCF10A rerep 15µM
COc1ccc(NC(=O)c2ccc(NC(=O)c3cccs3)cc2)cc1	none
O=C(Nc1ccccn1)c1ccc(Cl)c([N+](=O)[O-])c1	MCF10A rerep inconclusive
CCOC(=O)C1=C(O)/C(=C/c2ccc(-c3ccccc3C(=O)O)o2)SC1=Nc1ccc(OC)cc1	none
CC(C)Cc1ccc(CN2CCCC(NC(=O)c3cccc(-n4cnnc4)c3)C2)cc1 (centres undefined)	MCF10A rerep inconclusive
O=C(COC(=O)c1ccc(S(=O)(=O)N2CCCC2)cc1)NCc1ccco1	none
Nc1nc(-c2ccccc2)c(-c2ccccc2)s1	none
Cc1ccc(CNC(=O)c2ccc(NS(=O)(=O)c3c(C)noc3C)cc2)cc1	none
